According to PubChem BioAssay AID371 (SRMLSC, 2006):
Among all 3,300 compounds or so, about 280 (8.5%) were called active. The list comes from a sample in which actives are over-represented; it also holds similar structures and randomly drawn compounds. A number with no mark means an inactive call.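 How the source made its calls: active means mean growth inhibition over the two runs of 50% or more; inactive means mean growth inhibition under 50%.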

Experiment: A549 NSCLC cell proliferation inhibitors – ATP luminescence, human non-small cell lung line, primary screen (AID 371);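 further: compound exposure lasted 72 h before the ATP read; 0% = untreated cell signal and 100% = no luminescence left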
Settings: at 10 µM, active compounds read high

For `CN1C(=S)SC(N(O)C(=O)Nc2ccccc2)C1(C)C` (centres undefined), which growth inhibition is on record?
The growth inhibition was 8.85%.

For `Cc1ccc(N2C(=O)c3sc4nnc(C)c(=O)n4c3C2=O)cc1`, which growth inhibition is on record?
Its growth inhibition is -7.4%.

Which growth inhibition does the source give for `N#Cc1c(NCCCO)nc(-c2ccccc2)c2c1CCCC2` here?
The growth inhibition was 32.5%.

Which growth inhibition does the source give for `O=C(CCC1CCCC1)N1CCC(N2CCN(c3ccccc3)CC2)CC1` here?
The growth inhibition was 17.9%.

Which growth inhibition does the source give for `CCN1CCc2c(C#N)c(NCc3ccccc3)nc(N(CC)CC)c2C1` here?
Its growth inhibition is 67.3% (active).

With `Nc1nc(NC(=O)Cc2ccccc2)nn1-c1ccccc1` as the compound, how does the growth inhibition read?
Its growth inhibition is 6.96%.

For `O=C1c2ccccc2C(=O)C1c1ccc2ccccc2n1`, which growth inhibition is on record?
Its growth inhibition is 74.9% (active).

Which growth inhibition does the source give for `CCCCc1nc(NCCN2CCOCC2)c(C#N)c2c1COC(C)(C)C2` here?
Its growth inhibition is 1.05%.

For `CCN(CC)c1ccc(-c2nn3c(-c4cccnc4)nnc3s2)cc1`, which growth inhibition is on record?
The growth inhibition was 80.9% (active).

For `O=c1c2c3c(sc2n2cnnc2n1Cc1ccccc1)CN(Cc1ccccc1)CC3`, which growth inhibition is on record?
Its growth inhibition is 70.5% (active).

Which growth inhibition does the source give for `O=C(c1ccc(F)cc1)C1CCN(CCn2c(=O)[nH]c3ccccc3c2=O)CC1` here?
Its growth inhibition is 8.97%.

For `CC1CCN(c2[nH]c(=S)c(C#N)c3c2CCCC3)CC1`, which growth inhibition is on record?
The growth inhibition was 56% (active).

Which growth inhibition does the source give for `Cc1ccc(-n2ncc3c(NCc4cccnc4)ncnc32)c(C)c1` here?
Its growth inhibition is 30.4%.

Which growth inhibition does the source give for `Cn1c(=O)cc(NCc2ccccc2)[nH]c1=O` here?
The growth inhibition was 8.28%.

With `O=C1CC(NCc2ccc3c(c2)OCO3)C(=O)N1Cc1ccc2c(c1)OCO2` (centres undefined) as the compound, how does the growth inhibition read?
The growth inhibition was 0.14%.

For `O=S1(=O)C[C@@H](N2CCOCC2)[C@H](N2CCOCC2)C1`, which growth inhibition is on record?
The growth inhibition was 3.83%.

For `CCCCNC(=O)C(C#N)c1nc2ccccc2nc1N1CCN(Cc2ccc3c(c2)OCO3)CC1` (centres undefined), which growth inhibition is on record?
The growth inhibition was 11.1%.

For `C[C@]12CC[C@@H]3c4ccc(OC(=O)c5ccccc5)cc4CC[C@H]3[C@@H]1CC[C@@H]2O`, which growth inhibition is on record?
Its growth inhibition is 73.8% (active).

Which growth inhibition does the source give for `CC(C)(C)OC(=O)N1CC=C2C(C#N)=C(N)C(C#N)(C#N)[C@H](c3cccnc3)[C@H]2C1` here?
Its growth inhibition is 9.35%.

Which growth inhibition does the source give for `COc1ccccc1C1CC(c2ccc(Cl)cc2)Nc2nc(N)nn21` (centres undefined) here?
The growth inhibition was 8.72%.

With `CSC1=C(C#N)C(C)CC(=O)N1` (centres undefined) as the compound, how does the growth inhibition read?
Its growth inhibition is -1.22%.

For `Cc1sc(-n2c(C)ccc2C)c(C#N)c1C`, which growth inhibition is on record?
The growth inhibition was -0.27%.

With `COC(=O)c1ccn(C(=O)c2ccc(Cl)cc2)n1` as the compound, how does the growth inhibition read?
The growth inhibition was 3.19%.

Which growth inhibition does the source give for `CC1(C)Cc2ccccc2-c2c1c(=O)n(-c1ccccc1)c1nnnn21` here?
The growth inhibition was 3.31%.

For `C=CCc1cccc(CNc2nc3ccccc3n2C(C)C)c1O`, which growth inhibition is on record?
The growth inhibition was 74.7% (active).

Which growth inhibition does the source give for `Cc1oc2cc(O)ccc2c(=O)c1-c1cnn(-c2ccccc2)c1` here?
Its growth inhibition is 28.4%.

Which growth inhibition does the source give for `O=C1C2ON(c3ccccc3)C(c3cccnc3)C2C(=O)N1c1ccc(Cl)c(Cl)c1` (centres undefined) here?
Its growth inhibition is 3.11%.

Which growth inhibition does the source give for `COc1ccc(C2=Nn3c(nnc3-c3cccnc3)SC2)cc1OC` here?
The growth inhibition was 25%.

Which growth inhibition does the source give for `CCC(=O)N(Cc1cccs1)C1CCOC(C)(C)C1` (centres undefined) here?
Its growth inhibition is 3.04%.

Which growth inhibition does the source give for `CN=c1sc2ccccc2n1CC(O)COc1ccccc1` (centres undefined) here?
The growth inhibition was 25.3%.

Which growth inhibition does the source give for `CN(C)c1ccc(C=NCC2(O)CCOC(C)(C)C2)cc1` (centres undefined) here?
The growth inhibition was -1.1%.

Which growth inhibition does the source give for `CC(=O)/C(C#N)=C1\NC(=O)C(Cc2ccccc2)S1` (centres undefined) here?
The growth inhibition was 56% (active).

Which growth inhibition does the source give for `CC(C)C1C(C#N)=C(N)Oc2n[nH]c(C(C)(C)C)c21` (centres undefined) here?
Its growth inhibition is -3.11%.

Which growth inhibition does the source give for `Cc1ccc(C2/C(=C(/O)c3ccc(OC(C)C)cc3)C(=O)C(=O)N2CCN2CCOCC2)cc1` (centres undefined) here?
Its growth inhibition is -0.89%.

With `COc1ccc(OC)c(C2C(C(=O)c3ccco3)=C(O)C(=O)N2CCCN2CCOCC2)c1` (centres undefined) as the compound, how does the growth inhibition read?
Its growth inhibition is 4.05%.

With `COc1ccc(-c2oc3ncn4nc(COc5ccccc5)nc4c3c2-c2ccc(OC)cc2)cc1` as the compound, how does the growth inhibition read?
The growth inhibition was 10.6%.

With `CC(NCCc1ccc(O)cc1)C(O)c1ccc(O)cc1` (centres undefined) as the compound, how does the growth inhibition read?
The growth inhibition was 1.42%.

With `Cn1c(=O)c2c(nc(Oc3ccc4c(c3)OCO4)n2Cc2ccc(F)cc2)n(C)c1=O` as the compound, how does the growth inhibition read?
Its growth inhibition is 17.7%.

Which growth inhibition does the source give for `O=C(O)/C=C/c1ccc(O)c(O)c1` here?
The growth inhibition was -1.3%.

For `CCN(CC)c1ccc2cc(-c3nnc(-c4ccncc4)o3)c(=O)oc2c1`, which growth inhibition is on record?
The growth inhibition was 11.3%.

With `OCCNC1=NCCN1` as the compound, how does the growth inhibition read?
Its growth inhibition is -1.49%.

For `COC(=O)Nc1nc2ccc(C(=O)c3ccccc3)cc2[nH]1`, which growth inhibition is on record?
Its growth inhibition is 55.8% (active).

For `CC1(C)Cc2c(C#N)c(N3CCOCC3)nc(-c3ccccc3)c2CO1`, which growth inhibition is on record?
Its growth inhibition is 13.6%.

For `COc1ccc(CCCNC(=O)CC#N)cc1OC`, which growth inhibition is on record?
Its growth inhibition is 0.39%.

Which growth inhibition does the source give for `COc1ccc(-c2coc3cc(O)cc(O)c3c2=O)cc1` here?
Its growth inhibition is 21.9%.

With `COCCOC(=O)C1=C(C)NC(SCC(=O)NC(C)(C)C)=C(C#N)C1c1ccco1` (centres undefined) as the compound, how does the growth inhibition read?
The growth inhibition was 32.6%.

Which growth inhibition does the source give for `c1ccc2c(c1)CCN(c1ncnc3c1[nH]c1ccccc13)C2` here?
Its growth inhibition is 77.4% (active).

For `CCSc1nnc(N(CCC#N)CCC#N)s1`, which growth inhibition is on record?
The growth inhibition was 4.31%.

With `CCSC1=C(C#N)C(c2cccs2)C(C(=O)OC)=C(C)N1` (centres undefined) as the compound, how does the growth inhibition read?
Its growth inhibition is 30.4%.
